PubChem BioAssay AID1159580 (chemical genetic matrix, 2015)
Screen size: about 5,500 compounds; about 2,000 (36%) were called active. Roughly 18% stayed inconclusive and do not appear here. No stated cut-off is given here; in the data, active means normalized growth mostly below about 0.91 (no sharp cut-off); inconclusive means no clear call, values can overlap the other calls; inactive means mostly above about 0.92. Some of the results follow.

Assay: chemical genetic growth profiling, strain panel (AID 1159580);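 further: tested at 20 µM; growth read once vehicle control cultures reached saturation at 30 °C; 1 = growth at the plate median or of vehicle wells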
Settings: growth OD

Measured: normalized growth

COS(C)(=O)=O
inactive: S. cerevisiae deletion strains, locus YJR075W, strain HOC1, stronger effect = lower value 1.01 | S. cerevisiae deletion strains, locus YKL009W, strain mrt4, stronger effect = lower value 1.03 | S. cerevisiae deletion strains, locus YKL068W, stronger effect = lower value 1.01 | S. cerevisiae deletion strains, locus YKL085W, strain MDH1 (second series), stronger effect = lower value 1.02 | S. cerevisiae deletion strains, locus YKL085W, strain MDH1, stronger effect = lower value 1.02 | S. cerevisiae deletion strains, locus YKL160W, strain elf1, stronger effect = lower value 1 | S. cerevisiae deletion strains, locus YKL190W, strain CNB1, stronger effect = lower value 1 | S. cerevisiae deletion strains, locus YKR001C, strain vps1, stronger effect = lower value 1.01 | S. cerevisiae deletion strains, locus YKR026C, strain gcn3, stronger effect = lower value 0.996 | S. cerevisiae deletion strains, locus YKR091W, strain srl3, stronger effect = lower value 0.993 | S. cerevisiae deletion strains, locus YLL001W, strain dnm1, stronger effect = lower value 0.996 | S. cerevisiae deletion strains, locus YLL026W, stronger effect = lower value 0.996 | S. cerevisiae deletion strains, locus YLL041C, strain sdh2, stronger effect = lower value 1 | S. cerevisiae deletion strains, locus YLR027C, strain aat2, stronger effect = lower value 0.97 | S. cerevisiae deletion strains, locus YLR039C, strain RIC1, stronger effect = lower value 1.07 | S. cerevisiae deletion strains, locus YLR058C, strain SHM2, stronger effect = lower value 1.01 | S. cerevisiae deletion strains, locus YLR102C, strain apc9, stronger effect = lower value 1.01 | S. cerevisiae deletion strains, locus YLR113W, strain HOG1, stronger effect = lower value 0.983 | S. cerevisiae deletion strains, locus YLR221C, strain rsa3, stronger effect = lower value 0.961 | S. cerevisiae deletion strains, locus YLR258W, strain gsy2, stronger effect = lower value 1.03 | S. cerevisiae deletion strains, locus YLR262C, strain YPT6 (second series), stronger effect = lower value 0.997 | S. cerevisiae deletion strains, locus YLR262C, strain YPT6, stronger effect = lower value 1.06 | S. cerevisiae deletion strains, locus YLR268W, strain sec22, stronger effect = lower value 0.973 | S. cerevisiae deletion strains, locus YLR320W, strain mms22, stronger effect = lower value 0.954 | S. cerevisiae deletion strains, locus YLR330W, strain CHS5, stronger effect = lower value 1.01 | S. cerevisiae deletion strains, locus YLR342W, strain FKS1 (second series), stronger effect = lower value 1.08 | S. cerevisiae deletion strains, locus YLR342W, strain FKS1, stronger effect = lower value 0.992 | S. cerevisiae deletion strains, locus YLR357W, strain rsc2, stronger effect = lower value 0.935 | S. cerevisiae deletion strains, locus YLR370C, strain arc18, stronger effect = lower value 1 | S. cerevisiae deletion strains, locus YLR371W, strain rom2, stronger effect = lower value 1.02 | S. cerevisiae deletion strains, locus YLR384C, strain iki3, stronger effect = lower value 0.982 | S. cerevisiae deletion strains, locus YLR418C, strain cdc73, stronger effect = lower value 0.95 | S. cerevisiae deletion strains, locus YML016C, strain PPZ1, stronger effect = lower value 1 | S. cerevisiae deletion strains, locus YML032C, strain rad52, stronger effect = lower value 1.03 | S. cerevisiae deletion strains, locus YML120C, strain ndi1, stronger effect = lower value 1 | S. cerevisiae deletion strains, locus YML124C, strain tub3, stronger effect = lower value 1.01 | S. cerevisiae deletion strains, locus YMR058W, strain fet3, stronger effect = lower value 1.02 | S. cerevisiae deletion strains, locus YMR078C, strain ctf18, stronger effect = lower value 1.02 | S. cerevisiae deletion strains, locus YMR125W, strain sto1, stronger effect = lower value 0.992 | S. cerevisiae deletion strains, locus YMR129W, stronger effect = lower value 0.997 | S. cerevisiae deletion strains, locus YMR205C, strain PFK2, stronger effect = lower value 1 | S. cerevisiae deletion strains, locus YMR223W, strain ubp8, stronger effect = lower value 1.05 | S. cerevisiae deletion strains, locus YMR231W, strain pep5, stronger effect = lower value 0.985 | S. cerevisiae deletion strains, locus YMR263W, strain SAP30, stronger effect = lower value 0.995 | S. cerevisiae deletion strains, locus YMR307W, strain GAS1, stronger effect = lower value 1.05 | S. cerevisiae deletion strains, locus YNL067W, strain RPL9B, stronger effect = lower value 1 | S. cerevisiae deletion strains, locus YNL071W, strain lat1, stronger effect = lower value 1 | S. cerevisiae deletion strains, locus YNL128W, strain TEP1, stronger effect = lower value 0.987 | S. cerevisiae deletion strains, locus YNL153C, strain GIM3, stronger effect = lower value 0.976 | S. cerevisiae deletion strains, locus YNL183C, strain NPR1, stronger effect = lower value 1 | S. cerevisiae deletion strains, locus YNL209W, strain ssb2, stronger effect = lower value 1.01 | S. cerevisiae deletion strains, locus YNL233W, strain BNI4, stronger effect = lower value 0.99 | S. cerevisiae deletion strains, locus YNL248C, strain rpa49, stronger effect = lower value 0.998 | S. cerevisiae deletion strains, locus YNL250W, strain rad50, stronger effect = lower value 1.02 | S. cerevisiae deletion strains, locus YNL271C, strain bni1, stronger effect = lower value 1.02 | S. cerevisiae deletion strains, locus YNL298W, strain CLA4, stronger effect = lower value 1.02 | S. cerevisiae deletion strains, locus YNL307C, strain MCK1, stronger effect = lower value 1.03 | S. cerevisiae deletion strains, locus YNL322C, strain KRE1 (second series), stronger effect = lower value 0.976 | S. cerevisiae deletion strains, locus YNL322C, strain KRE1, stronger effect = lower value 1.01 | S. cerevisiae deletion strains, locus YNR049C, strain mso1, stronger effect = lower value 0.995 | S. cerevisiae deletion strains, locus YNR052C, strain pop2, stronger effect = lower value 1.03 | S. cerevisiae deletion strains, locus YOL006C, strain TOP1, stronger effect = lower value 1.03 | S. cerevisiae deletion strains, locus YOL012C, strain htz1 0.976 | S. cerevisiae deletion strains, locus YOL147C, strain pex11, stronger effect = lower value 1.01 | S. cerevisiae deletion strains, locus YOR001W, strain rrp6, stronger effect = lower value 0.942 | S. cerevisiae deletion strains, locus YOR061W, strain CKA2, stronger effect = lower value 1 | S. cerevisiae deletion strains, locus YOR069W, strain VPS5, stronger effect = lower value 1.01 | S. cerevisiae deletion strains, locus YOR070C, strain gyp1, stronger effect = lower value 0.989 | S. cerevisiae deletion strains, locus YOR080W, strain dia2, stronger effect = lower value 0.986 | S. cerevisiae deletion strains, locus YOR083W, strain WHI5, stronger effect = lower value 1.01 | S. cerevisiae deletion strains, locus YOR106W, strain vam3, stronger effect = lower value 1.03 | S. cerevisiae deletion strains, locus YOR136W, strain idh2, stronger effect = lower value 1.01 | S. cerevisiae deletion strains, locus YOR144C, strain elg1, stronger effect = lower value 1 | S. cerevisiae deletion strains, locus YOR184W, strain ser1, stronger effect = lower value 1.05 | S. cerevisiae deletion strains, locus YOR231W, strain MKK1, stronger effect = lower value 0.987 | S. cerevisiae deletion strains, locus YOR265W, strain rbl2, stronger effect = lower value 0.999 | S. cerevisiae deletion strains, locus YOR270C, strain vph1, stronger effect = lower value 0.981 | S. cerevisiae deletion strains, locus YOR290C, strain snf2, stronger effect = lower value 0.995 | S. cerevisiae deletion strains, locus YOR316C, strain cot1, stronger effect = lower value 1.02 | S. cerevisiae deletion strains, locus YPL051W, strain arl3, stronger effect = lower value 1.02 | S. cerevisiae deletion strains, locus YPL055C, strain LGE1, stronger effect = lower value 0.968 | S. cerevisiae deletion strains, locus YPL078C, strain atp4, stronger effect = lower value 1.01 | S. cerevisiae deletion strains, locus YPL106C, strain sse1, stronger effect = lower value 0.99 | S. cerevisiae deletion strains, locus YPL240C, strain hsp82, stronger effect = lower value 0.995 | S. cerevisiae deletion strains, locus YPL241C, strain CIN2, stronger effect = lower value 1 | S. cerevisiae deletion strains, locus YPL256C, strain CLN2, stronger effect = lower value 0.99 | S. cerevisiae deletion strains, locus YPR119W, strain clb2, stronger effect = lower value 1 | S. cerevisiae deletion strains, locus YPR141C, strain kar3, stronger effect = lower value 1.02 | S. cerevisiae deletion strains, locus YPR163C, strain tif3, stronger effect = lower value 1 | S. cerevisiae deletion strains, locus YPR167C, strain met16, stronger effect = lower value 1.01 | S. cerevisiae deletion strains, strain wtn01, stronger effect = lower value 0.981 | S. cerevisiae strains, strain wild type, stronger effect = lower value 1.01
